Autofluor counter = compound fluorescence in toxin protease inhibitor counterscreen; 360,000 tested, 3.1% active; fluorescence intensity (concentration not given with the values); AID 624483; compound autofluorescence counterscreen, microsphere flow cytometry; stronger effect = higher value; in the data active = fluorescence intensity above about 16000; inconclusive = no clear call, values can overlap the other calls
BoNT-F LC inh = inhibitors of Botulinum neurotoxin F light chain protease. AID 588497. 360,000 tested, 0.22% active. Multiplex microsphere protease cleavage assay, flow cytometry. inhibition, % at 10 µM; in the data active = inhibition above about 35%, passing the limit was not always enough; inconclusive = no clear call, values can overlap the other calls
BoNT A protease = blocks Botulinum neurotoxin A light chain protease. multiplex microsphere protease substrate cleavage, flow cytometry. inhibition, % at 10 µM. 360,000 tested, 0.17% active
Anthrax LF prot = anthrax lethal factor protease inhibition | P15917 | multiplex microsphere protease cleavage assay, LF | inhibition, % at 10 µM | 360,000 tested, 0.12% active | AID 588501
SARS 3CLpro inh = SARS-CoV 3CLpro protease inhibition; recombinant SARS-CoV 3CLpro, quenched FRET peptide cleavage; inhibition, % at 6 µM; 290,000 tested, 0.14% active; AID 1706; P0C6X7; in the data active = inhibition above about 12%
CCHF vOTU inh = CCHFV vOTU protease inhibition; Pep-AMC fluorescence; inhibition, % at 11.5 µM; 370,000 tested, 0.55% active; in the data active = inhibition above about 30%
Hits are given with their value; – = inactive; ? = inconclusive; · = no result shown; ! = not confirmed by another sample. A selection: hits, their analogues and other compounds. The true share with any hit is near 3.9%. Rule as the data show it, unless noted: active = inhibition above about 30%; inconclusive = no clear call, values can overlap the other calls; inactive = below that.

SMILES	Autofluor counter	BoNT-F LC inh	BoNT A protease	Anthrax LF prot	SARS 3CLpro inh	CCHF vOTU inh
Clc1ccc(-c2nnnn2-c2ccc(Cl)cc2)cc1	·	·	·	·	–	–
CCOc1ccc(OCC)c(NC(=O)c2nnn(CC(=O)Nc3cc(C)cc(C)c3)c2N)c1	–	–	–	–	–	–
Cc1cccc(NC(=O)c2cccc3c2C(=O)c2ccccc2-3)c1	23188	–	–	–	–	–
O=C(NCC1CCCN1S(=O)(=O)c1cccs1)C(=O)Nc1ccccc1Cl (stereo not drawn)	–	–	–	–	·	–
NC(=O)Cn1cc(/C=N\NS(=O)(=O)c2ccc(Cl)cc2)c2ccccc21	–	–	–	–	–	–
COC(=O)Cc1cc(=O)[nH]c(/N=C(\N)Nc2ccc(C)cc2C)n1	–	–	–	–	–	–
CCOc1ccccc1NC(=O)CSc1nnc(-c2ccco2)n1Cc1ccco1	21394	–	–	–	–	–
CCOC(=O)Cc1csc(NC(=O)c2ccc(C)o2)n1	–	–	–	–	–	–
CN1CCc2nc(SCC(=O)Nc3ccc(Cl)cc3)c(C#N)cc2C1	–	–	–	–	–	–
CC(C)CCNC(=S)NC1CCCC1	20284	–	–	–	–	–
Cn1c(CNC(=O)c2ccc3c(c2)OCO3)nnc1SCC(=O)Nc1ccccc1F	–	–	–	–	–	–
CC(C)(C)c1ccc(C(=O)NC(Cc2ccccc2)C(=O)O)cc1 (stereo not drawn)	22268	–	–	–	–	–
Cc1ccc(N/C(SCc2ccccc2C)=C(/C#N)C(=O)NCc2ccco2)cc1C	22786	–	–	–	–	–
CC1=C(C(=O)c2ccccc2)C(c2cn(-c3ccccc3)nc2-c2ccc(Cl)cc2)NC(=S)N1 (stereo not drawn)	19559	–	–	–	–	–
CCSc1nc(C(F)(F)F)cc(=O)n1-c1ccccc1	20108	–	?	–	–	–
CCC/C=C/c1ccc(CN2C(C(C)C)C(=O)N(Cc3cn(CCC4OCCO4)nn3)CCS2(=O)=O)cc1 (stereo not drawn)	–	–	–	–	·	–
O=C(NC(=S)Nc1ccc2c(c1)OCCO2)c1ccccc1	25451	–	?	–	–	–
Cc1cc(C)c(C)c(S(=O)(=O)N2CCN(Cc3nc4ccccc4[nH]3)CC2)c1C	22533	–	?	–	–	–
Cc1cc(NC(=O)CSc2nnc(-c3ccc([N+](=O)[O-])cc3)o2)no1	–	–	–	–	–	–
COc1ccccc1NC(=O)CCC(=O)Nc1cc(OC)c(NC(=O)c2cccs2)cc1OC	–	–	–	–	–	–
Cc1cc(C(=O)Nc2nc3ccc(S(C)(=O)=O)cc3s2)c(C)o1	22296	–	–	–	–	–
O=C(Nc1c(-c2ccccc2)nc2ccccn12)c1ccco1	22214	–	?	–	–	–
CCOC(=O)c1ccccc1NC(=O)CSC(C)C(=O)Nc1cc(C)on1 (stereo not drawn)	–	–	–	–	·	–
CCC1Oc2ccccc2N(CC(=O)NCCc2ccc(OC)c(OC)c2)C1=O (stereo not drawn)	–	–	–	–	–	–
CC(NC(=O)c1ccccc1Br)c1nnc(SCC(=O)NC2CCCCC2)n1C (stereo not drawn)	–	–	–	–	–	–
SMILES	Autofluor counter	BoNT-F LC inh	BoNT A protease	Anthrax LF prot	SARS 3CLpro inh	CCHF vOTU inh
O=C(Nc1cccc(O)c1)c1ccc(Br)cc1	21990	–	–	–	–	–
Cc1cc(C)nc(N2CCC(C(=O)NCc3cccc(C(F)(F)F)c3)CC2)n1	–	–	–	–	–	–
COc1cccc2c1OCC/C2=N\NC(=O)COc1ccccc1C	–	–	–	–	–	–
COc1ccc(OCCOC(=O)c2cccc(-n3cnnn3)c2)cc1	20878	–	–	–	–	–
CN(Cc1ccccc1)C(=O)N1CCOCC1	–	–	–	–	–	–
COc1ccc(CCNC(=O)c2ccc(N3CCCC3=O)cc2)cc1OC	21331	–	–	–	–	–
Cc1cc(OC(=O)c2cccc(F)c2)c([N+](=O)[O-])c(=O)[nH]1	–	–	–	–	–	–
O=C(NC1(C(F)(F)F)NC(=O)N(Cc2ccco2)C1=O)c1cccnc1 (stereo not drawn)	–	–	–	–	–	–
O=C(COc1ccccc1)NCC1CCCO1 (stereo not drawn)	–	–	–	–	–	–
O=C(NCc1ccc(OC(F)(F)F)cc1)c1cccc2c1C(=O)c1ccc(N3CCCC3)cc1S2(=O)=O	–	–	–	–	·	–
Nc1ncnc2c1ncn2[C@@H]1O[C@H](CNC(=O)[C@@H](N)COCc2ccccc2)[C@@H](O)[C@H]1O	–	–	–	–	·	·
CCOc1cc(NC(=S)Nc2cccc(OC)c2)c(OCC)cc1NC(=O)c1ccc(C)cc1	–	–	–	–	–	–
CCNC(=O)CC1C(=O)N(c2ccccc2)C(=O)N1CCc1ccc(OC)c(OC)c1 (stereo not drawn)	22965	–	?	–	–	–
Cc1noc(C)c1COc1ccc(CC(=O)NCCc2ccccc2)cc1	–	–	–	–	–	–
CCCc1nnc(NC(=O)CCC(=O)NCc2ccccc2OC)s1	22157	–	–	–	–	–
Cc1ccccc1-n1c(C)nnc1SC(C)C(=O)NCC1CCCO1 (stereo not drawn)	–	–	–	–	·	–
CC1=CC(C)(C)N(C(=O)CSc2nnc(N)s2)c2cc(C)c(C)cc21	23062	–	–	–	–	–
Cc1ccc(C(=O)C(C)OC(=O)Cn2cnc3c2c(=O)n(C)c(=O)n3C)cc1 (stereo not drawn)	–	–	–	–	·	–
Cc1ccccc1C(=O)N/N=C/c1ccncc1	19987	–	?	–	–	–
CCNC(=O)C(=O)NCC(c1cccs1)S(=O)(=O)c1ccc(C)cc1 (stereo not drawn)	–	–	–	–	–	–
CCOC(=O)c1c(CN2CCOCC2)n(C)c2cc(Br)c(O)c(CN(C)C)c12	21896!	–	?	–	–	–
Nn1c(SCC(=O)Nc2ccc3c(c2)OCO3)nnc1-c1ccccc1	–	57	45	–	–	–
CC1CCN(CC(=O)NC2CCCCC2)CC1	–	?	–	–	–	–
CCCC1CCC2(CCC(=O)N2CCSc2ccccc2)CC1 (stereo not drawn)	·	·	·	·	·	–
O=C(NCc1ccco1)c1ccc(-c2cccc(Cl)c2)o1	–	–	–	–	–	–
SMILES	Autofluor counter	BoNT-F LC inh	BoNT A protease	Anthrax LF prot	SARS 3CLpro inh	CCHF vOTU inh
COc1ccc(NC(=O)CN2CCC(C(N)=O)CC2)cc1	–	–	–	–	–	–
CC(=O)c1c(C)nc(-c2ccc(Cl)cc2)nc1N=CN(C)C	–	–	–	–	–	–
CCc1c(C)c2ccc(OCC(=O)OC(C)C)c(C)c2oc1=O	24390	–	–	–	–	–
C=CCc1cc(C=O)cc(OC)c1OCc1c(Cl)cccc1Cl	24171	–	?	–	–	–
CC1CCN(C2(O)C(=O)Nc3ccc(Br)cc32)CC1 (stereo not drawn)	–	–	–	–	–	–
COc1ccccc1NC(=O)N1CCN(c2cccc(C(F)(F)F)c2)CC1	23145	–	–	–	–	–
CN(C(=O)c1ccc(Cl)nc1)C1(c2ccccc2Cl)CCCCC1=O (stereo not drawn)	–	–	–	–	–	–
Cc1c(NC(=O)C(C)OC(=O)C(NC(=O)c2ccco2)C(C)C)c(=O)n(-c2ccccc2)n1C (stereo not drawn)	22112	–	?	–	–	–
CC(=O)Nc1ccc(CN2CCN(c3cccc(C(F)(F)F)c3)CC2)cc1	17158	–	–	–	–	–

High-throughput results: PubChem BioAssay, several laboratories
